In the library only some 1.1% were active in any assay of this set; here they are far more common.
MOR-DOR ag: agonists of human mu-delta opioid receptor heterodimerization; P35372+P41143; cells, OPRM1-OPRD1 heterodimerization, luminescence; activation, % at 9.3 µM; actives 0.3% (n = 340,000); AID 504326;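 further: 0% = vehicle-treated cells and 100% = reference agonist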
OPRM1-OPRD1 inv: mu-delta opioid heterodimer inverse agonism; P35372+P41143; cell-based MOR-DOR heterodimer luminescence; inhibition, % at 9.3 µM; actives 0.21% (n = 340,000); in the data active means inhibition above about 22%, passing the limit was not always enough;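 further: 0% = cells with DMSO and 100% = wells without cells with DMSO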
HTR5A ag ctr: counter-screen for OPRM1-OPRD1 agonists: human HTR5A agonism. HTR5A agonist assay, luminescence, cell-based. activation, % at 9.3 µM. actives 0.61% (n = 340,000). AID 504692; in the data active means activation mostly above about 9.5%, no sharp cut-off; inactive means mostly below about 7.6%;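 further: 0% = cells with vehicle only and 100% = reference agonist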
Target sequence (P47898 whole entry, looked up): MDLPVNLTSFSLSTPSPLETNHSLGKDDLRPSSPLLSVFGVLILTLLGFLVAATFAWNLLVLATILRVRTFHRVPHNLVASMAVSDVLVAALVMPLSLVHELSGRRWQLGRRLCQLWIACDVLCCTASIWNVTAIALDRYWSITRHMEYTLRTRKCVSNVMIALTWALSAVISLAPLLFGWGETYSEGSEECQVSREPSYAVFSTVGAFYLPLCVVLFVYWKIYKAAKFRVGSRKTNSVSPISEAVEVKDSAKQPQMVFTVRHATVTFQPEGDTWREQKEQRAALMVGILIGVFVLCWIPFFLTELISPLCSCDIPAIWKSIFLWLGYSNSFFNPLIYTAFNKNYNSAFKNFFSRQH
HTR5A inv ag: counter-screen for OPRM1-OPRD1 inverse agonists: human HTR5A inverse agonism; HTR5A cell line, luminescence; inhibition, % at 9.3 µM; actives 0.083% (n = 340,000); AID 504634; in the data active means inhibition mostly above about 23%, no sharp cut-off; inactive means mostly below about 18%;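 further: 0% = cells with DMSO and 100% = no-cell wells with DMSO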
MOR-DOR ag conf: confirmation of human OPRM1-OPRD1 heterodimerization agonists | shares compounds with MOR-DOR ag | cells, MOR-DOR heterodimerization, luminescence complementation | activation, % at 9.3 µM | actives 45% (n = 830);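 further: 0% = vehicle-treated cells and 100% = reference agonist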
HTR5A ag counter: counter-screen for OPRM1-OPRD1 agonists: human HTR5A agonism; shares compounds with MOR-DOR ag; HTR5A agonist counterscreen, cell luminescence; activation, % at 9.3 µM; actives 8% (n = 830); AID 504905; in the data active means activation above about 17%;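 further: 0% = vehicle-treated cells and 100% = reference agonist response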
Numbers without * were called inactive; i = inactive; / = no result shown. Unless noted, no stated cut-off is given here; in the data, active means activation above about 18%; inactive means the rest.

SMILES	MOR-DOR ag	OPRM1-OPRD1 inv	HTR5A ag ctr	HTR5A inv ag	MOR-DOR ag conf	HTR5A ag counter
Cc1ccc(C(=O)NC(=S)Nc2ccc(Oc3ccc(Cl)cc3)cc2)cc1	1	-6	2	7	/	/
CCOC(=O)C1(CC2CCCCO2)CCN(Cc2ccc(OC)cc2F)CC1 (stereo not given)	48*	-278	-3	8	59*	3
CC1=C(C(=O)Nc2nc3ccccc3s2)C(c2ccco2)C(C#N)=C(SCC(=O)NC2CCCCC2)N1 (stereo not given)	26*	-130	1	3	18	1
COc1ccc(OC)c(C2NC(=O)NC(C)=C2C(=O)OCc2ccccc2)c1 (stereo not given)	-2	9	3	-12	/	/
COc1ccc(C(=O)O)cc1NC(=S)NC(=O)c1ccc(-c2ccc(Cl)cc2)o1	-4	20	-1	9	/	/
COc1ccc(N2C(=S)N=C(Nc3ccccc3)C23CCCCC3)cc1	29*	-151	0	-5	16	5
Cc1[nH]c(C)c2c(=O)[nH]ncc12	-1	7	-1	2	/	/
O=C(NCCc1ccccc1)C(c1cccs1)N(C(=O)CCl)c1ccc(Cl)cc1 (stereo not given)	87*	i	32*	-85	14	4
CC(C)NC(=O)N(C)C[C@H]1Oc2c(NC(=O)C3CCCCC3)cccc2C(=O)N([C@H](C)CO)C[C@@H]1C	-3	14	4	-3	/	/
Cc1ccc(COn2c(-c3ccc(Cl)cc3Cl)nc3ncccc32)cc1	77*	-433	1	-4	1	35*
CC(=O)Nc1cccc(NC=C(C#N)C#N)c1	-3	13	-6	16	/	/
OC(CNC1CCCc2ccccc21)COc1c(Cl)cccc1Cl (stereo not given)	20*	-142	0	1	4	16
Nc1nc(CCl)nc(Nc2ccc3ccccc3c2)n1	80*	-396	13	-35	10	13
CC12CC3CC(C1)CC(C(=O)NNC(=O)c1ccncc1)(C3)C2	-2	11	-3	12	/	/
O=C(N[C@H]1C/C=C\C[C@H](CC(=O)N(CCO)Cc2ccccc2)C(=O)N[C@H](Cc2c[nH]c3ccccc23)COC1=O)OCC1c2ccccc2-c2ccccc21	29*	-154	-1	-7	35*	4
CCOC(=O)C1(Cc2cccc(OC)c2)CCCN(Cc2c(C)nn(C(C)C)c2C)C1 (stereo not given)	1	-3	-7	7	/	/
CCOC(=O)C1=C(Cc2ccc(F)cc2)C(=O)c2ccccc2C1=O	18*	-100	5	0	2	27*
C/C=C(\C)CN1CCC(n2nccc2NC(=O)CCc2ccccc2)CC1	20*	-110	-4	7	3	-2
COc1cc(OC)cc(C(=O)NNC(=O)C2CCCC2)c1	0	0	-2	-3	/	/
CCOC(=O)c1ccc(NS(=O)(=O)c2ccc3oc(=O)[nH]c3c2)cc1	-1	3	14	-41	/	/
Cc1ccc(S(=O)(=O)N2CCOC2CNC(=O)C(=O)NCCc2ccc(S(N)(=O)=O)cc2)cc1 (stereo not given)	0	1	4	-14	/	/
Cc1ccc(NC(=S)NCCc2ccccc2)c(C)c1	-2	10	3	4	/	/
O=C(c1sc2ccccc2c1Cl)N(Cc1ccco1)C1CCS(=O)(=O)C1 (stereo not given)	53*	-283	0	-26	54*	0
CCS(=O)(=O)N1Cc2ccccc2CC1C(=O)Nc1ccc(F)c(F)c1F (stereo not given)	0	2	0	-1	/	/
CCOC(=O)C1(CCCc2ccccc2)CCN(Cc2cn(CC)nc2C)CC1	315*	i	0	0	20*	-1
SMILES	MOR-DOR ag	OPRM1-OPRD1 inv	HTR5A ag ctr	HTR5A inv ag	MOR-DOR ag conf	HTR5A ag counter
Cc1ccc(C2(O)CN(c3ccccc3C)C3=[N+]2CCS3)cc1 (stereo not given)	349*	i	5	12	373*	1
S=C(NCCc1ccccc1)N1CCN(C23CC4CC(CC(C4)C2)C3)CC1	20*	-96	-3	7	10	1
COc1ccccc1C(=O)OCC(=O)c1cccc([N+](=O)[O-])c1	-4	19	-2	8	/	/
COc1ccc(-n2nc(C(=O)NCC(=O)N3CCN(c4cccc(Cl)c4)CC3)c3ccccc3c2=O)c(OC)c1	0	0	-2	6	/	/
COc1ccc(C(C)NCCC(c2ccc(OC(C)C)cc2)c2ccccc2OC)cc1 (stereo not given)	23*	-135	1	-5	37*	7
Nc1cc(C(F)(F)F)ccc1C(=O)O	-1	4	-4	12	/	/
CCOC(=O)C1(CC2CCCCO2)CCN(Cc2nc3ccccc3[nH]2)CC1 (stereo not given)	29*	-148	-4	10	27*	3
COc1ccc(C(CNC(=O)c2cccc(NS(=O)(=O)c3ccccc3)c2)N(C)C)cc1 (stereo not given)	46*	-246	2	-11	29*	2
O=C1C=C(c2c(O)ccc3ccccc23)c2ccccc2C1=O	54*	-280	10	-39	47*	14
Fc1ccc(/C=C\c2nccc3c2[nH]c2ccccc23)cc1	19*	-87	8	-17	33*	37*
COC(=O)c1ccc(COC(=O)c2ccc(SC)cc2OC)cc1	1	-7	-2	6	/	/
CCC(=O)c1ccc(OCC(=O)OC(C)C(=O)N2CCc3ccccc32)cc1 (stereo not given)	0	-2	0	-19	/	/
CC(OC(=O)c1ccc(NS(=O)(=O)c2ccc3[nH]c(=O)[nH]c3c2)cc1)C(N)=O (stereo not given)	-1	4	8	-24	/	/
O=C(O)c1ccccc1OCC1CCCO1 (stereo not given)	-2	13	2	3	/	/
CSCCC(/C(O)=C(\C#N)c1nc2ccccc2[nH]1)N1C(=O)c2ccccc2C1=O (stereo not given)	58*	-264	1	-2	49*	1
CCN(CC)c1ccc(/C=C2\C(=O)c3ccc(C(=O)O)cc3C2=O)cc1	21*	-107	-8	15	10	-6
CCCCc1cc(=O)oc2cc(OCC(=O)NCc3ccccn3)ccc12	-4	18	0	1	/	/
COC(=O)c1ccc(C(=S)NCC2(N(C)C)CCCCC2)cc1	37*	-199	6	-16	3	70*

Compound activity (PubChem)
